Reference: PubChem BioAssay (NCI)
“And” between values parts separate entries of the source, which are not always exact repeats. Equal values may be shown once. About 83,000 compounds went through this panel and 20% of them were active in at least one assay; those are over-represented in the sample as a whole.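 Single-dose data. Exposure time 48 hours. Values below 10 considered active.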 The source made the active and inactive calls.

What was measured:
Test in all cases: NCI-60 one-dose screen, 48 h (100 = growth as untreated, 0 = no growth, -100 = all killed)
[1] = system: DU-145 prostate; settings: 10 µM
[2] = system: K-562 leukemia; settings: 10 µM
[3] = system: MALME-3M melanoma; settings: 10 µM
[4] = system: MDA-MB-231 breast; settings: 10 µM
[5] = system: RXF 393 renal; settings: 10 µM
[6] = system: SF-268 CNS; settings: 10 µM
[7] = system: SF-295 CNS; settings: 10 µM
[8] = system: SF-539 CNS; settings: 10 µM
[9] = system: M14 melanoma; settings: 10 µM
[10] = system: HCT-15 colon; settings: 10 µM
[11] = system: HT29 colon; settings: 10 µM
[12] = system: SNB-75 CNS; settings: 10 µM
[13] = system: SNB-19 CNS; settings: 10 µM
[14] = system: PC-3 prostate; settings: 10 µM
[15] = system: SK-MEL-5 melanoma; settings: 10 µM
[16] = system: UACC-62 melanoma
[17] = system: LOX IMVI melanoma; settings: 10 µM
[18] = system: SK-MEL-28 melanoma; settings: 10 µM
[19] = system: UACC-257 melanoma; settings: 10 µM
[20] = system: U251 CNS; settings: 10 µM

Question: `CCOC(=O)C/C(C)=N\O` was tested. Which growth [1] did it give?
Answer: 107% (inactive)

Question: And the growth [2]?
Answer: 94.4% (inactive)

Question: And the growth [3]?
Answer: 98.9% (inactive)

Question: And the growth [4]?
Answer: 105% (inactive)

Question: What about the growth [5] of the same molecule?
Answer: 113% (inactive)

Question: And the growth [6]?
Answer: 103% (inactive)

Question: What about the growth [7] of the same molecule?
Answer: 91.6% (inactive)

Question: And the growth [8]?
Answer: 107% (inactive)

Question: What about the growth [9] of the same molecule?
Answer: 101% (inactive)

Question: What about the growth [10] of the same molecule?
Answer: 103% (inactive)

Question: And the growth [11]?
Answer: 98.9% (inactive)

Question: What about the growth [12] of the same molecule?
Answer: 118% (inactive)

Question: What about the growth [13] of the same molecule?
Answer: 99.2% (inactive)

Question: What about the growth [14] of the same molecule?
Answer: 96.8% (inactive)

Question: And the growth [15]?
Answer: 100% (inactive)

Question: And the growth ([16]; 10 µM unless noted)?
Answer: 107% (inactive)

Question: And the growth [17]?
Answer: 100% (inactive)

Question: `O=C1OC(c2ccc(F)cc2)CC1CN1CCOCC1` (stereo unspecified) was tested. Which growth [1] did it give?
Answer: 106% (inactive)

Question: What about the growth [2] of the same molecule?
Answer: 113% (inactive)

Question: And the growth [3]?
Answer: 95.6% (inactive)

Question: What about the growth [4] of the same molecule?
Answer: 105% (inactive)

Question: What about the growth [5] of the same molecule?
Answer: 111% (inactive)

Question: And the growth [6]?
Answer: 104% (inactive)

Question: What about the growth [7] of the same molecule?
Answer: 89.9% (inactive)

Question: What about the growth [8] of the same molecule?
Answer: 96.9% (inactive)

Question: What about the growth [9] of the same molecule?
Answer: 104% (inactive)

Question: What about the growth [10] of the same molecule?
Answer: 110% (inactive)

Question: And the growth [11]?
Answer: 90.3% (inactive)

Question: And the growth [12]?
Answer: 89.1% (inactive)

Question: And the growth [13]?
Answer: 98.1% (inactive)

Question: And the growth [14]?
Answer: 88.9% (inactive)

Question: What about the growth [15] of the same molecule?
Answer: 104% (inactive)

Question: And the growth ([16]; 10 µM unless noted)?
Answer: 110% (inactive)

Question: And the growth [17]?
Answer: 89.2% (inactive)

Question: And the growth [18]?
Answer: 109% (inactive)

Question: What does the source list for `COc1cc2c3cc1Oc1c(OC)c(OC)cc4c1C(Cc1ccc(O)c(c1)Oc1ccc(cc1)CC3N(C)CC2)N(C)CC4` (stereo unspecified)?
Answer: growth [1]: 33.4% (inactive); growth [2]: 0.419% (active); growth [3]: -79.3% (active); growth [4]: -24.1% (active); growth [5]: -14.9% (active); growth [6]: 36.2% (inactive); growth [8]: -23.5% (active); growth [19]: -62.2% (active); growth [9]: -77.8% (active); growth [10]: 6.32% (active); growth [11]: -21.8% (active); growth [12]: 33.3% (inactive); growth [13]: 27.2% (inactive); growth [20]: -95.9% (active); growth [14]: 1.26% (active); growth [15]: -98.2% (active); growth ([16]; 10 µM): 27.6% (inactive); growth ([16]; 100 µM): 98.2% (inactive) and -80.6% (active); growth [17]: -90.5% (active); growth [18]: -80.8% (active)

Question: With `CCOC(=O)c1coc(C(=O)OCC)c1C(=O)OCC` as the molecule, how does the growth [1] read?
Answer: 116% (inactive)

Question: And the growth [2]?
Answer: 112% (inactive)

Question: And the growth [3]?
Answer: 116% (inactive)

Question: And the growth [4]?
Answer: 107% (inactive)

Question: And the growth [5]?
Answer: 123% (inactive)

Question: And the growth [6]?
Answer: 105% (inactive)

Question: What about the growth [7] of the same molecule?
Answer: 102% (inactive)

Question: What about the growth [19] of the same molecule?
Answer: 112% (inactive)

Question: And the growth [9]?
Answer: 120% (inactive)

Question: And the growth [10]?
Answer: 105% (inactive)

Question: What about the growth [11] of the same molecule?
Answer: 124% (inactive)

Question: What about the growth [12] of the same molecule?
Answer: 92.3% (inactive)

Question: And the growth [13]?
Answer: 112% (inactive)

Question: And the growth [20]?
Answer: 102% (inactive)

Question: And the growth [14]?
Answer: 122% (inactive)

Question: And the growth [15]?
Answer: 108% (inactive)

Question: And the growth ([16]; 10 µM unless noted)?
Answer: 112% (inactive)

Question: And the growth [17]?
Answer: 108% (inactive)

Question: And the growth [18]?
Answer: 117% (inactive)

Question: For `Cc1ccccc1C1N=C2Oc3ccccc3C=C2C(=O)N1` (stereo unspecified), which growth [1] is on record?
Answer: 20.4% (inactive)

Question: What about the growth [2] of the same molecule?
Answer: 24.2% (inactive)

Question: What about the growth [3] of the same molecule?
Answer: 51.8% (inactive)

Question: And the growth [4]?
Answer: 32.5% (inactive)

Question: And the growth [5]?
Answer: -4.6% (active)

Question: What about the growth [6] of the same molecule?
Answer: 53.7% (inactive)

Question: What about the growth [8] of the same molecule?
Answer: -5.32% (active)

Question: And the growth [19]?
Answer: 56.2% (inactive)

Question: What about the growth [9] of the same molecule?
Answer: -24.7% (active)

Question: And the growth [10]?
Answer: 36.8% (inactive)

Question: And the growth [11]?
Answer: 49.7% (inactive)

Question: And the growth [12]?
Answer: 21% (inactive)

Question: And the growth [13]?
Answer: 61.3% (inactive)

Question: And the growth [20]?
Answer: 63.8% (inactive)

Question: What about the growth [14] of the same molecule?
Answer: 16.3% (inactive)

Question: And the growth [15]?
Answer: 30.7% (inactive)

Question: What about the growth ([16]; 10 µM unless noted) of the same molecule?
Answer: 35.1% (inactive)

Question: What about the growth [17] of the same molecule?
Answer: 57.3% (inactive)

Question: With `O=C(Nc1ccccc1C(=O)NCC1CC1)c1cccs1` as the molecule, how does the growth [1] read?
Answer: 118% (inactive)

Question: What about the growth [2] of the same molecule?
Answer: 103% (inactive)

Question: And the growth [3]?
Answer: 131% (inactive)

Question: What about the growth [4] of the same molecule?
Answer: 97.1% (inactive)

Question: What about the growth [5] of the same molecule?
Answer: 98.9% (inactive)

Question: What about the growth [6] of the same molecule?
Answer: 113% (inactive)

Question: What about the growth [7] of the same molecule?
Answer: 86.5% (inactive)

Question: What about the growth [8] of the same molecule?
Answer: 101% (inactive)

Question: And the growth [9]?
Answer: 103% (inactive)

Question: What about the growth [10] of the same molecule?
Answer: 93.8% (inactive)

Question: What about the growth [11] of the same molecule?
Answer: 105% (inactive)

Question: And the growth [12]?
Answer: 70.3% (inactive)

Question: What about the growth [13] of the same molecule?
Answer: 100% (inactive)

Question: And the growth [14]?
Answer: 94.6% (inactive)

Question: What about the growth [15] of the same molecule?
Answer: 98.7% (inactive)

Question: What about the growth ([16]; 10 µM unless noted) of the same molecule?
Answer: 98.4% (inactive)

Question: What about the growth [17] of the same molecule?
Answer: 102% (inactive)

Question: And the growth [18]?
Answer: 110% (inactive)

Question: How did the growth [1] turn out when `COc1ccc(C(=O)C(Br)C(Br)C(=O)O)cc1` (stereo unspecified) was run?
Answer: 111% (inactive)

Question: What about the growth [2] of the same molecule?
Answer: 109% (inactive)

Question: And the growth [3]?
Answer: 109% (inactive)

Question: And the growth [4]?
Answer: 111% (inactive)

Question: And the growth [5]?
Answer: 106% (inactive)

Question: What about the growth [6] of the same molecule?
Answer: 108% (inactive)

Question: What about the growth [7] of the same molecule?
Answer: 108% (inactive)

Question: And the growth [8]?
Answer: 99.5% (inactive)

Question: And the growth [9]?
Answer: 89.2% (inactive)

Question: And the growth [10]?
Answer: 98.1% (inactive)

Question: And the growth [11]?
Answer: 117% (inactive)

Question: And the growth [12]?
Answer: 87.4% (inactive)

Question: What about the growth [20] of the same molecule?
Answer: 104% (inactive)

Question: And the growth [14]?
Answer: 110% (inactive)

Question: And the growth [15]?
Answer: 101% (inactive)

Question: What about the growth [17] of the same molecule?
Answer: 97.7% (inactive)

Question: What about the growth [18] of the same molecule?
Answer: 108% (inactive)

Question: For `COc1ccccc1N1CCN(C(=S)Nc2ccccc2)CC1`, which growth [1] is on record?
Answer: 100% (inactive)

Question: And the growth [2]?
Answer: 81.8% (inactive)

Question: What about the growth [3] of the same molecule?
Answer: 97.3% (inactive)

Question: What about the growth [4] of the same molecule?
Answer: 101% (inactive)

Question: What about the growth [5] of the same molecule?
Answer: 100% (inactive)

Question: And the growth [6]?
Answer: 99.3% (inactive)

Question: What about the growth [8] of the same molecule?
Answer: 106% (inactive)

Question: What about the growth [9] of the same molecule?
Answer: 100% (inactive)

Question: And the growth [10]?
Answer: 103% (inactive)

Question: And the growth [11]?
Answer: 96.7% (inactive)

Question: What about the growth [12] of the same molecule?
Answer: 84% (inactive)

Question: What about the growth [13] of the same molecule?
Answer: 99.6% (inactive)

Question: What about the growth [14] of the same molecule?
Answer: 89.9% (inactive)

Question: And the growth [15]?
Answer: 97.9% (inactive)

Question: What about the growth ([16]; 10 µM unless noted) of the same molecule?
Answer: 98.2% (inactive)

Question: And the growth [17]?
Answer: 90.4% (inactive)

Question: And the growth [18]?
Answer: 105% (inactive)

Question: For `CC(=O)Nc1cccc(NC(C)=O)n1`, which growth [1] is on record?
Answer: 110% (inactive)

Question: And the growth [2]?
Answer: 96.6% (inactive)

Question: And the growth [3]?
Answer: 91.5% (inactive)

Question: And the growth [4]?
Answer: 107% (inactive)

Question: What about the growth [6] of the same molecule?
Answer: 100% (inactive)

Question: What about the growth [7] of the same molecule?
Answer: 108% (inactive)

Question: What about the growth [8] of the same molecule?
Answer: 103% (inactive)

Question: And the growth [19]?
Answer: 102% (inactive)

Question: And the growth [9]?
Answer: 103% (inactive)

Question: And the growth [10]?
Answer: 103% (inactive)

Question: What about the growth [11] of the same molecule?
Answer: 110% (inactive)

Question: What about the growth [12] of the same molecule?
Answer: 106% (inactive)

Question: And the growth [20]?
Answer: 102% (inactive)

Question: And the growth [15]?
Answer: 105% (inactive)

Question: What about the growth ([16]; 10 µM unless noted) of the same molecule?
Answer: 97.5% (inactive)

Question: What about the growth [17] of the same molecule?
Answer: 103% (inactive)

Question: What about the growth [18] of the same molecule?
Answer: 108% (inactive)
